This note sets out measurements from PubChem BioAssay AID493076 (National Center for Advancing Translational Sciences (NCATS), 2011).

This is one part of the list. Results filed as inconclusive are left out. Activity calls are given as the source filed them. Calls come from the whole dose curve; as a rule, active = well fitted curve in the direction sought with a large enough effect; inconclusive = small, poorly fitted or top-dose-only effect, or effect the other way, or another doubt; inactive = no such curve, though single readings can be large or run the other way.

Thyrotropin-releasing hormone receptor (Homo sapiens), sequence (P34981 whole entry, looked up): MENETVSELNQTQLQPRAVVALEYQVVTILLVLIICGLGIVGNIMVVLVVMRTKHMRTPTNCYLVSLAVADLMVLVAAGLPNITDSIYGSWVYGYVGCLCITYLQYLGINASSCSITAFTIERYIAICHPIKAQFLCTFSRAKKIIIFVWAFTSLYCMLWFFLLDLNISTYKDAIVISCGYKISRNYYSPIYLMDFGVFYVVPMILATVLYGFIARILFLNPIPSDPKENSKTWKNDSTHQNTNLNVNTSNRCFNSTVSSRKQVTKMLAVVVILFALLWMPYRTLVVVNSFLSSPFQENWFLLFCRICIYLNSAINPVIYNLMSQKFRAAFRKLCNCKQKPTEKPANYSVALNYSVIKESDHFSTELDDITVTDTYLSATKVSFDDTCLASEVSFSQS

The test concerns the target Thyrotropin-releasing hormone receptor (Homo sapiens) (UniProt P34981). Briefly: qHTS for Small Molecule Agonists and Allosteric Enhancers of Human TRH Receptor: Confirmation Screen for Enhancers. The following applies: TRH receptor cell assay, enhancer confirmation qHTS; series mostly up to 46.1 µM. An excerpt: NIH Chemical Genomics Center [NCGC]
NIH Molecular Libraries Probe Centers Network [MLPCN]
Assay Submitter (PI): Marvin Gershengorn
This project aims to identify small drug-like molecules that activate (agonists) the thyrotropin releasing hormone (TRH) receptor (TRHR) or enhance its TRH-stimulated activity (allosteric enhancers). TRHR, a drug-accessible cell surface receptor expressed in specific brain regions, and its ligand TRH have been implicated in several central nervous system disorders, including depression and anxiety. Small molecule TRHR agonists or allosteric enhancers that are metabolically stable and able to cross the blood-brain barrier might serve as probes to elucidate the roles of brain TRH receptors in animal models, and might be valuable as lead compounds for the development of drugs to treat patients with central nervous system disorders.
Upon TRHR-Gq activation in TRHR cells, intracellular calcium is released from stores in the endoplasmic reticulum. […] This primary screen measures compound-induced enhancement of an EC20 stimulation of the receptor by its native ligand.
For the HTS assay freshly prepared cells are plated at a density of 2000/well in 3 ul of complete DMEM medium containing 10% serum in 1536-well plates and cultured over night at 37 C in a humidified incubator with 5% CO2. The next day, 2 ul of a no wash calcium dye (ABD Bioquest) was added to the cells and plates were incubated at room temperature for 1 hour. For the assay, assay plates were loaded into the FDSS kinetic plate reader. A 10 cycle (1 second/cycle) baseline measurement is taken and then the FDSS online 1536 pintool delivers 23 nl of compound library (as well as TRH controls) to the plate. The plate is measured for kinetically at 1 cycle/sec for 180 seconds and is considered to be the agonist portion of the assay (eg, compounds which activate a positive calcium response during this portion are flagged as potential agonists). Following the 180 second read, 1 ul of either an EC20 (positive modulation assay) is delivered by an onboard pipette head. Measurements are taken kinetically for an additional 180 seconds.
TRHR FDSS Screening Protocol
1. Reagent, 3 uL 2000 cells/well 1536 TC treated Black plate in media containing 10% FCS
2. Time, 18 hours, 33.5C 5% CO2 (cells grown at 37C)
3. Reagent, 2 uL ABD fluo-8 Ca dye
4. Time, 30 min-1.5hrs hours, Room temp (6 plates/batch)
5. Detector, EX 480/EM 530C, FDSS 10 cycles baseline (1sec/cycle)
6. Compound, 23 nL of stock solution from library
7. Detector, EX 480/EM 530C, FDSS 230 cycles (1sec/cycle) Agonist mode
8. Compound, 1 ul EC20 of TRH made up in HEPES HBSS, 10 nM final
9. Detector, EX 480/EM 530C, FDSS 100 cycles (1sec/cycle) Potentiator mode
Consider `O=C(CN1C(=O)c2cccc3cccc1c23)Nc1ccccc1`, for which the result was inactive.

As to `c1cnc(N2CCN(c3ccc4ccccc4n3)CC2)nc1`, the outcome was inactive.

Regarding `CCOc1ncccc1C(=O)OCC(=O)N1c2ccccc2CC1C` (stereo not drawn), the outcome was inactive.
